L3MBTL1 block = qHTS Assay for the Inhibitors of L3MBTL1 | AlphaScreen L3MBTL1–H3K9me1 peptide binding | Potency, µM (titrated, usually from 57.1 µM), hits mostly inhibitors | hit rate 0.66% among 230,000; further: nearly all actives have a fitted effect of over 60% in size
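Displacement of a biotinylated histone H3(1-15) peptide monomethylated at Lys9 (75 nM) from L3MBTL1 (50 nM) was measured by AlphaScreen after a 30 min room-temperature compound incubation; cefsulodin titration served as intraplate control.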
POLI inh = qHTS for Inhibitors of Polymerase Iota. Pol iota fluorescent replication assay, 10 min. Potency, µM (series often up to 115 µM), usual class: inhibitors. hit rate 1% among 390,000. AID 588590, 2011
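Pol iota at 10 nM preincubated 15 min with compounds at room temperature; reaction started with fluorescent substrate, 50 nM final. Fluorescence read kinetically at 0 and 10 min; buffer-only wells as negative control.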
Pol beta inh = qHTS Assay for Inhibitors of DNA Polymerase Beta | P06746 | Pol beta primer extension/strand displacement, fluorescence kinetic | Potency, µM (top dose mostly 114 µM), actives largely listed as inhibitors | hit rate 1.3% among 340,000 | AID 485314, 2010
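Enzyme-only controls used 10 nM Pol beta; buffer lacking enzyme served as negative control. Compound preincubated 15 min, then 50 nM substrate added; 0 and 10 min reads at room temperature.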
WRN inhibitor = qHTS for Inhibitors of WRN Helicase | WRN helicase unwinding, fluorescent forked duplex, kinetic | Potency, µM (top dose mostly 114 µM), most hits filed as inhibitors | hit rate 0.46% among 360,000; further: nearly all actives have a fitted effect of over 55% in size
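Screening of the MLSMR collection measured strand separation of a quenched forked DNA duplex (100 nM) by 20 nM WRN with 2 mM ATP, all final. Compounds were preincubated with enzyme 15 min at room temperature.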
Pol eta inh = qHTS for Inhibitors of Polymerase Eta; DNA polymerase eta (Homo sapiens), Q9Y253; recombinant Pol eta, fluorescent DNA replication assay; Potency, µM (doses to about 114 µM), most hits filed as inhibitors; hit rate 1.2% among 390,000; AID 588591, 2011
Target sequence (Q9Y253 whole entry, looked up): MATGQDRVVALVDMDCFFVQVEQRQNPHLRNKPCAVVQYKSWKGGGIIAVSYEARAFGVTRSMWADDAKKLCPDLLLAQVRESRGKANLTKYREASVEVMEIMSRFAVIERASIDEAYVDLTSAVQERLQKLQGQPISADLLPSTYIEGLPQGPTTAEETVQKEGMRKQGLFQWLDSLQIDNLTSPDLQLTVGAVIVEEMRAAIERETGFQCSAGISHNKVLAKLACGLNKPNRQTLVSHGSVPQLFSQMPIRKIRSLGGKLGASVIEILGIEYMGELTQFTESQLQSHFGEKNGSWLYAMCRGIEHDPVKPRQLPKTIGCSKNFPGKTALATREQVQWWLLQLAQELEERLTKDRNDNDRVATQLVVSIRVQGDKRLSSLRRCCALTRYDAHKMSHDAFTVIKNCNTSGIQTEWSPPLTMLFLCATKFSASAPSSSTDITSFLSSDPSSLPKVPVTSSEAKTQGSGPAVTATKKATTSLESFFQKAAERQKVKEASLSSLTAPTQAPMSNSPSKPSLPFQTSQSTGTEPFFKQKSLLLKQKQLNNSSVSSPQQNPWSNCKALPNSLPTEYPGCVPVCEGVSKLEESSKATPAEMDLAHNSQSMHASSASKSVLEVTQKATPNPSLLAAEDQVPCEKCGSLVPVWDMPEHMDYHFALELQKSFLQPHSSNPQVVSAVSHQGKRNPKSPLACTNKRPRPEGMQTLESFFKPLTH
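Pol eta at 10 nM preincubated with compounds 15 min at room temperature; reaction started with fluorescent substrate (50 nM final) and read kinetically at 0 and 10 min.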
POLK inh = qHTS for Inhibitors of Polymerase Kappa. hit rate 0.53% among 400,000. purified Pol kappa, fluorescent DNA synthesis assay, 10 min. Potency, µM (series often up to 107 µM), most hits filed as inhibitors. AID 588579, 2011
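Fluorescent qHTS in 1536-well format: enzyme (10 nM) and compound sat 15 min at room temperature before 50 nM substrate (final) was added. Signal taken at 0 and 10 min; no-enzyme buffer wells were negative controls.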
A number is an active result; n = inactive; u = inconclusive; x = no result shown; [ ] = remark or other dose. This is a sample that favours compounds with a hit; in the whole collection about 2.5% have one here. The call rests on the fitted dose curve; in most records, active means well fitted curve in the direction sought with a large enough effect; inconclusive means small, poorly fitted or top-dose-only effect, or another doubt; inactive means no such curve, though single readings can be large; an effect the other way counts as inactive or inconclusive.

SMILES	L3MBTL1 block	POLI inh	Pol beta inh	WRN inhibitor	Pol eta inh	POLK inh
CCC(CO)NC(=O)C(=O)Nc1c2c(nn1-c1ccc(F)cc1)CSC2 (stereo not drawn)	x	89.1µM	n	x	n	n
Cc1ccn2c(C(=O)NN=C3CCCCCCC3)c(C)nc2c1	n	n	n	n	n	n
COC(=O)CCCC1=CC2=CC(=O)C(C)(OC(=O)c3cccs3)C(=O)C2=CN1CCCOC(C)C (stereo not drawn)	x	25µM	n	n	n	n
CC(C)CN(C(=O)COC(=O)CNC(=O)c1ccccc1F)C1CCS(=O)(=O)C1 (stereo not drawn)	x	u	n	n	n	n
CC(NC(=O)Nc1ccc(O)cc1)(C(F)(F)F)C(F)(F)F	u	11µM	n	n	n	n
COCCCN1C(=O)C(CC(=O)NCCN2CCOCC2)CC(C(=O)N2CCOCC2)=C1C (stereo not drawn)	x	x	x	n	x	x
O=C(O)c1ccc(OCc2ccc(C(=O)O)o2)cc1	x	n	u	n	32µM	n
Cc1cccc2cc(/C=C3\N=C(c4ccccc4)OC3=O)c(N3CCOCC3)nc12	n	n	n	n	n	n
Cc1csc2nc(COC(=O)c3ccccc3NC(=O)COc3ccccc3F)cc(=O)n12	x	n	25.1µM	x	n	n
CC(=O)c1cccc(NC(=O)CN2C(=O)c3ccccc3C2=O)c1	n	n	n	n	n	n
CC(C)(C)N/N=C/c1cc(Cl)cc([N+](=O)[O-])c1O	n	n	35.5µM	n	u	n
COC(=O)c1cc(=O)c(O)c2c(O)c(O)ccc2c1	x	x	x	x	x	1.1µM
COc1ccccc1NC(=O)CN1CCN(C2c3ccccc3-c3ccccc32)CC1	n	n	n	n	n	n
Cc1c(C(=O)OCC(C)C)[nH]c2c1C(=O)CC(c1ccco1)C2 (stereo not drawn)	u	u	25µM	n	32µM	n
O=C1OC(c2ccccc2)=N/C1=C\C=C\c1ccco1	u	u	n	n	n	n
Cc1ccc(NC(=O)CN2C(=O)c3ccccc3Sc3ccc(C(=O)N4CCCC4)cc32)cc1	x	71µM	u	x	u	n
Cc1nnc(N/N=C\c2ccc(-c3cccc(C(=O)O)c3)o2)n1N	u	2.5µM	u	n	u	u
Cc1cc(O)c(C=O)c(O)c1C(=O)O	x	x	x	x	x	n
N#CC1=C2SCN(C3CCCCC3)CN2C(=O)CC1c1ccc(Br)cc1 (stereo not drawn)	x	20µM	u	x	u	n
Cc1[nH][nH]c(=O)c1C(c1c(C)[nH][nH]c1=O)c1cn(Cc2ccc(F)cc2)c2ccccc12	u	2.2µM	n	n[11.6 µM]	n	n
CC(=O)c1coc2c1cc(O)c1ccccc12	x	n	n	n	n	n
O=C1OC(c2ccc(Cl)cc2)=N/C1=C\C=C\c1ccco1	u	u	28µM	n	n	u
O=C(Nc1ccc(S(=O)(=O)Nc2ncccn2)cc1)c1nn(Cc2ccccc2)c(=O)c2ccccc12	x	u	u	n	79.4µM	n
Cc1ccc(C(=O)Nc2nc(C)c(C(=O)N(C)C)s2)o1	x	n	n	n	n	n
O=C(c1cccc(S(=O)(=O)N2CCOCC2)c1)N1CCCC(C(F)(F)F)C1 (stereo not drawn)	n	n	x	n	n	n
SMILES	L3MBTL1 block	POLI inh	Pol beta inh	WRN inhibitor	Pol eta inh	POLK inh
COc1cnc(-c2ccccn2)nc1Sc1ccccc1Cl	n	n	n	n	n	n
COc1ccc(/C=N/NC(=O)c2ccc3nc[nH]c3c2)cc1OC	n	13µM	16µM	n	n	u
COc1ccc(CNC(=O)COC(=O)c2cc(C)nc3ccccc23)cc1	n	n	x	n	n	n
CC(=O)Nc1ccc(S(=O)(=O)Nc2cc([N+](=O)[O-])ccc2C)cc1	n	n	n	n	n	n
COC(=O)c1sccc1NC(=O)Nc1ccc(C(C)=O)cc1	x	n	n	n	n	n
O=C(O)c1cccc(NC2=C(Cl)C(=O)c3ccccc3C2=O)c1	n	u	n	n[11.6 µM]	79µM	n
N#Cc1ccccc1S(=O)(=O)Nc1ccc2c(c1)C(=O)OC2	x	n	n	n	n	n
N#CC1=C(N)N2C(=C(C#N)C1c1cccc(Br)c1)Nc1ccccc12 (stereo not drawn)	n	n	n	n	n	n
COCCCNC(=O)Cn1c(=O)n(Cc2ccc(C(=O)NCc3ccc(C)cc3)cc2)c(=O)c2ccccc21	x	89µM	u	x	u	n
Cc1cc(C)cc(NC(=O)c2oc3ccc4c(c3c2C)C(=O)CC(C)(C)O4)c1	x	n	n	x	n	n
CCOC(=O)C1CCN(c2c(NCCCN(CC)c3ccccc3)c(=O)c2=O)CC1	n	n	n	n	n	n
COc1ccc(-n2cnnc2)cc1	n	n	n	n	n	n
COc1cc(-c2ccc3oc(-c4ccsc4)cc(=O)c3c2)cc(OC)c1OC	n	n	x	n	n	n
Cc1c(Cl)cccc1NC(=O)CCS(=O)(=O)c1ccc(Br)s1	x	n	50µM	x	n	u
CN(C(=O)c1ccncc1)C1CC(C)(C)N(O)C(C)(C)C1	n	n	n	n	n	n
Cc1c(C2=CCN(S(=O)(=O)c3ccc(Br)cc3)CC2)c2ccccc2n1C	n	n	n	u	n	n
COc1cc(C(=O)Nc2nnc(-c3sccc3C)s2)cc(OC)c1OC	n	n	n	50µM	13µM	n
